PAX8 inh HTS: PAX8 transcriptional activity inhibition; inhibition, % at 12.6 µM; hit rate 1.2% among 360,000; RMG-I TPO-luciferase reporter, SteadyGlo, 24 h;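 active = mean replicate inhibition at least 60% with every replicate also reaching 60%; inconclusive = only one of the two criteria is met; inactive = mean below 60% and not all replicates reaching 60%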;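 also: luciferase light reporting Pax8 driven TPO promoter activity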
PGC1a acetyl inh: lowers PGC1a acetylation signal in U2OS cells. inhibition, % at 15.6 µM. hit rate 0.17% among 350,000. AlphaScreen anti-acetyl-lysine; with virally co-expressed GCN5 acetyltransferase;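 active = every replicate shows inhibition of at least 40%; inconclusive = mean inhibition at least 40% but some replicate below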
EWS-Fli block: inhibitors of EWS/Fli oncoprotein transcriptional activity; A673 NR0B1-luciferase reporter, viability-normalised; inhibition, % at 12.6 µM; hit rate 0.67% among 350,000;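 active = mean inhibition of at least 50% after viability correction, with every replicate also passing that limit; inconclusive = mean reaches 50% but only one of two replicates passes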;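 also: firefly luciferase signal divided by Alamar Blue viability fluorescence both relative to DMSO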
LGR2 inh: blocks bursicon-induced cAMP signaling via Drosophila LGR2; HEK293 LGR2, CRE-luciferase, bursicon-stimulated, 4 h; inhibition, % at 9.99 µM; hit rate 0.35% among 380,000; AID 720647;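 active = drop in luminescence signal, shown as inhibition above about 50% in the replicate tests, limit read from the data, passing the limit was not always enough; inconclusive = probably only some replicates passing the limit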;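 also: agonist challenge used bursicon conditioned medium at about half maximal strength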
rRNA inh HTS: selective bacterial rRNA inhibition in E. coli; E. coli WT GFP vs humanized-ribosome RFP mutants, fluorescence, 24 h; hits give low values; DMSO median 0, no signal -100; GFP signal change (wild-type ribosome), % (concentration not given with the values); hit rate 1.6% among 350,000; AID 720706;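 active = significant combined selectivity score with lowered wild-type GFP, culture density cut under 30%, mutant RFP and density less affected; inactive = any of these conditions unmet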
SIRT5 inh: blocks human SIRT5 desuccinylation of peptide; inhibition, % at 15 µM; Purified SirT5, succinyl-peptide AMC, trypsin-coupled fluorescence; AID 652115; hit rate 1.1% among 330,000; in the data active = inhibition above about 15%; inconclusive = no clear call, values can overlap the other calls
Target sequence (Q9NXA8 whole entry, looked up): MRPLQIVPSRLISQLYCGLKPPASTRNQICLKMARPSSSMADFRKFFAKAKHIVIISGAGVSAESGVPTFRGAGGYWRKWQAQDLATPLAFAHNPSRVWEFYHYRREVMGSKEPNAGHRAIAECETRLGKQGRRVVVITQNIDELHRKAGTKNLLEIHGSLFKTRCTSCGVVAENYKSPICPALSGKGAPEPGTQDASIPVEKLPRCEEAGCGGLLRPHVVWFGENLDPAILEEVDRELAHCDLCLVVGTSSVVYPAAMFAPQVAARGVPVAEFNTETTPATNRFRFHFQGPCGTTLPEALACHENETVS
A number is an active result; - = inactive; ? = inconclusive; . = no result given. Only some compounds are listed: those with a hit (about 3.4% of all), similar ones and a draw of the others.

SMILES | PAX8 inh HTS | PGC1a acetyl inh | EWS-Fli block | LGR2 inh | rRNA inh HTS | SIRT5 inh
C[C@H](CO)N1C[C@H](C)[C@H](CN(C)Cc2ccc(C(F)(F)F)cc2)Oc2ccc(NS(=O)(=O)c3cccs3)cc2C1=O | - | - | - | - | - | 16
Cc1ccc(S(=O)(=O)N(C)C[C@@H]2OCCCC[C@@H](C)Oc3ccc(NS(=O)(=O)c4cn(C)cn4)cc3C(=O)N([C@@H](C)CO)C[C@H]2C)cc1 | - | - | - | - | - | -
CN(C)c1cc[n+](CC(=O)Nc2ccc(Cl)c([N+](=O)[O-])c2)cc1 | 63 | - | - | - | - | -
Nc1ccc(-n2cnc3cc([N+](=O)[O-])ccc32)cc1 | . | - | . | . | . | .
CC(C)NC(=O)N1Cc2cc(C(=O)NC3CCC3)nc(-c3cccc(-c4cccnc4)c3)c2[C@H]1CCO | - | - | - | - | - | -
Cc1ccnc(NCc2cccc3ccccc23)c1 | - | . | - | - | - | 53
CO[C@H]1CC[C@H]2CCN(C)C(=O)[C@@H](C)[C@H](OC)CN(C)C(=O)c3cc(C#N)ccc3OC[C@@H]1O2 | - | - | - | - | - | 16
CCc1ccc([C@@H]2CC=C(C(=O)O)[C@H](c3ccc(C(C)(C)C)cc3)N2S(=O)(=O)c2ccc(C)cc2)cc1 | - | - | - | - | - | 22
COCC#Cc1cnc2c(c1)C(=O)N([C@@H](C)CO)C[C@@H](C)[C@@H](CN(C)C(=O)CN1CCOCC1)O2 | - | - | - | - | - | -
COc1cccc(NC(=O)N(C)C[C@@H]2Oc3ncc(C#Cc4ccncc4)cc3C(=O)N([C@H](C)CO)C[C@H]2C)c1 | - | - | - | - | - | -
O=C(Nc1ccc(-n2ccc(C(F)(F)F)n2)cc1)Nc1cccc(Cl)c1 | - | . | - | - | -51 | -
COc1ccccc1NC(=O)CSc1nnnn1Cc1ccccc1 | . | - | - | - | -29 | -
CC(C)C#Cc1ccc([C@@H]2[C@H](CO)N3CCCCN(S(=O)(=O)Cc4ccccc4)C[C@@H]23)cc1 | - | - | - | - | -42 | -
CCCNC(=O)[C@@H]1[C@@H](CO)[C@@H]2Cn3c(ccc(C4=CCCC4)c3=O)[C@H]1N2C(=O)CC | . | . | - | - | - | -
CCCC#Cc1ccc2c(c1)[C@H]1[C@H](CCN1S(=O)(=O)c1cn(C)cn1)[C@H](CO)N2 | . | - | . | - | - | -
O=S(=O)(N[C@H]1CC[C@H](CCn2cc(C3(O)CCCC3)nn2)O[C@H]1CO)c1ccc(F)cc1 | - | - | - | - | - | -
CO[C@@H]1CN(C)C(=O)c2ccc(NC(=O)c3ccc(F)cc3)cc2OC[C@@H](C)NC[C@@H]1C | . | - | . | - | - | -
COc1ccc2c3c([nH]c2c1)[C@@H](CO)N(C(=O)c1ccc(F)cc1)CC31CN(C(=O)CC2CC2)C1 | - | - | - | - | - | -
COc1ccc(NC(=O)CN(C)S(=O)(=O)c2cccs2)cc1 | . | - | . | - | . | .
CC1(C)CC(=O)C(C=NCC(N)=O)=C(O)C1 | . | ? | - | - | -22.6 | -
C/C=C/c1cccc(-c2nc(C(=O)N3CCN(C)CC3)cc3c2[C@H](CCO)N(C(=O)NC(C)C)C3)c1 | - | - | . | - | - | -
O=C(O)c1ccc(N/N=C/c2ccc(-c3cccc(Cl)c3)o2)cc1 | - | - | - | - | -39 | -
CN(C)/C=N/c1ncc(C(=O)c2ccccc2)s1 | . | - | . | . | . | .
CNC(=O)C[C@H]1CC[C@@H]2[C@@H](COc3ccc(NC(=O)c4cscn4)cc3C(=O)N2C)O1 | - | - | - | - | - | .
CC1(C)CC2CC(C)(CN2S(=O)(=O)c2ccc(C(=O)Nc3ccc(S(=O)(=O)N4CCOCC4)cc3)cc2)C1 (stereo not given) | 83 | . | - | - | - | -
SMILES | PAX8 inh HTS | PGC1a acetyl inh | EWS-Fli block | LGR2 inh | rRNA inh HTS | SIRT5 inh
CC(=O)N(C)C[C@@H]1Oc2ccc(NC(=O)NC(C)C)cc2CC(=O)N(C)C[C@@H]1C | . | . | . | . | - | .
CC(C)(C)c1ccc(/C=N/Nc2cccc(C(=O)O)c2)cc1 | - | . | - | - | - | -
Cc1ccc2nc(N3C(=O)C(O)=C(C(=O)c4ccc(C)o4)C3c3ccc(O)cc3)sc2c1 (stereo not given) | - | - | - | - | - | 22
C[C@@H]1CN([C@@H](C)CO)S(=O)(=O)c2ccc(-c3ccncc3)cc2O[C@H]1CN(C)C(=O)CN(C)C | - | - | - | - | - | -
CCC(=O)N(C)C[C@@H]1Oc2cc(C3=CCCCC3)ccc2S(=O)(=O)N([C@H](C)CO)C[C@@H]1C | . | - | - | - | - | .
COc1ccc(S(=O)(=O)N(C)C[C@H]2OCCCC[C@@H](C)Oc3ccc(NS(=O)(=O)c4cccs4)cc3C(=O)N([C@H](C)CO)C[C@H]2C)cc1 | - | - | - | - | - | -

Assay outcomes (PubChem BioAssay)
